Sampled rows, rich in hits. Any-hit rate of the full collection: about 32%.
CYP2C9 act = activators of human CYP2C9 | P11712 | recombinant CYP2C9, luciferin-H conversion, luminescence; active compounds read high; factor 1 = untreated enzyme, 0 = blocked | activation factor at 5 µM | 1.4% of 96,000 active | AID 1024;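 active = activation factor of 2 or more for CYP2C9 at a 5 µM dose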;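 note: 0 = sulfaphenazole-blocked wells and 1 = vehicle-only wells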
Target sequence (P11712 whole entry, looked up): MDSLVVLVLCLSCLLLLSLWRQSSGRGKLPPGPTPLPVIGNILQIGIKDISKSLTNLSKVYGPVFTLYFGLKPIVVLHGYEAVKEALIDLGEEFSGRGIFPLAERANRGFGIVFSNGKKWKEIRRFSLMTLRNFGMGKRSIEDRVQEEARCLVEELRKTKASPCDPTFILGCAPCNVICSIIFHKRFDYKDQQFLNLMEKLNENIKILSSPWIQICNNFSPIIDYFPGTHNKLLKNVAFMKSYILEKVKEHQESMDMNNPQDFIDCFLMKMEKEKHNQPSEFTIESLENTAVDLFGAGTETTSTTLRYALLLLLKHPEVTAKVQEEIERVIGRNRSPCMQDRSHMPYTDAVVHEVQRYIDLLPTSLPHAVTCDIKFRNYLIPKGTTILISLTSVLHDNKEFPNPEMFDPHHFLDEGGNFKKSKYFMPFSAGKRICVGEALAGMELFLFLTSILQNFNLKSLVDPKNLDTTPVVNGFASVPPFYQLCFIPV
CYP2C19 inh = blocks human cytochrome P450 2C19. inhibition, % at 5 µM. AID 778. 21% of 96,000 active. CYP2C19 Supersomes, luciferin-H EGE luminescence, 30 min. P33261;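 active = CYP2C19 inhibition above a set limit at 5 µM in the primary screen, cut at about 50% in these data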;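 note: plate controls were negative control wells for no effect and 2.5 mM tranylcypromine positive control for full effect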
PostGolgi yeast = growth inhibition of a yeast mutant, post-Golgi transport screen | post-Golgi transport phenotypic cell assay | 0.9% of 98,000 active | inhibition, % at 10 µM | AID 739;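 note: yeast cells grown in 1536-well plates; yeast grown about 18 h at 30C before absorbance read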
CYP2C19 activ = increases human CYP2C19 enzyme activity | P33261 | recombinant CYP2C19, luciferin-H EGE luminescence; active compounds read high; 0 = fully inhibited enzyme, 1 = untreated enzyme | activation factor at 5 µM | 96,000 tested, under 10 active | AID 1025;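 active = activation factor of at least 2 at 5 µM in the primary screen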;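 note: 0 = wells with 2.5 mM tranylcypromine and 1 = vehicle-only wells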
CYP2C9 inhib = inhibitors of human CYP2C9 | P11712 | inhibition, % at 5 µM | 20% of 96,000 active | AID 777 | CYP2C9 Supersomes, luciferin-H conversion, luminescence;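 active = blocking of liver enzyme CYP2C9 beyond about 50% at 5 µM, limit read from the data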
PostGolgi ctrl = yeast control strain growth, post-Golgi counter-screen; efflux-deficient yeast background strain, growth absorbance A615, 16 h; inhibition, % at 10 µM; 5% of 98,000 active; AID 738
Numbers without * were called inactive; . = no result shown. Cut-off read from the data, not from the text of the source, unless noted: active = inhibition above about 30%; inactive = the rest.

SMILES	CYP2C9 act	CYP2C19 inh	PostGolgi yeast	CYP2C19 activ	CYP2C9 inhib	PostGolgi ctrl
CCNC(=O)N(C(=O)NCC)n1c(C)nnc1C	1.1	-8.8	2.7	1.1	-9.4	3.6
Cc1ccc(-n2c(C)cc(C3N=C(N)Nc4nc5ccccc5n43)c2C)c(C)c1 (stereo not given)	0.2	61.0*	0.6	0.4	77.4*	45.9*
CCOC(=O)Cn1nc(/C=C/c2ccccc2)ccc1=O	0.9	2.2	0.5	1	14.9	18.9
CCOC(=O)C1=NN(c2cccc(C)c2)C2(S1)SC(C(C)=O)=C(C)N2c1ccccc1 (stereo not given)	0.2	46.7	-3.9	0.5	80.1*	19.9
Cc1ccc(N(CC(=O)N2CCOCC2)S(=O)(=O)c2ccccc2)cc1	0.9	5.6	-7.1	0.9	10.3	5.9
CC(=O)c1nc2ccccc2n1S(=O)(=O)c1ccc(C)cc1	1.1	-0.4	8.3	1	-5.1	39.9*
Cc1cc(-c2ccccc2)nc(N(C)NC(=O)c2ccc(Cl)cc2)c1S(C)(=O)=O	0.6	2.0	5.5	1	40.5	1.8
Cc1[nH]c2ccccc2c1C1(O)C(=O)N(Cc2ccc3c(c2)OCO3)c2ccccc21 (stereo not given)	0.3	82.8*	5.0	0.2	72.8*	31.0*
CCCC(=O)OCCNC(=O)c1cc2ccccc2oc1=O	1	22.7	19.3	0.8	3.9	0.7
Cc1cccc(N2C(=O)CC(SC(=Nc3ccccc3)Nc3ccccc3)C2=O)c1 (stereo not given)	0.7	31.4	-22.6	0.7	32.5	8.7
COc1ccc(-c2nnn(CC(=O)N(Cc3ccccc3Cl)C(C(=O)NCC3CCCO3)c3ccco3)n2)cc1OC (stereo not given)	0.1	19.1	4.2	0.8	92.4*	0.8
COc1ccc(CCn2c(C)cc(C(=O)CSc3nnnn3C)c2C)cc1	0.8	40.9	21.2	0.6	18.7	15.7
CC(C)(C)OC(=O)NCCc1nnc(SCc2ccc(Cl)cc2Cl)o1	0.2	60.4*	-1.1	0.4	75.3*	18.1
CN(C(=O)Nc1ccc(Cl)cc1Cl)[C@H]1c2cc(Br)ccc2OC[C@H]1CO	0.1	41.2	6.5	0.6	87.0*	80.7*
CCOc1cc(N(CC)CC)ccc1/C=C(/C#N)c1nc2ccccc2[nH]1	0.2	56.4*	12.2	0.4	76.6*	49.9*
COc1ccc2c(CCNC(=O)c3ccco3)c[nH]c2c1	0.6	79.0*	-1.7	0.2	39.0	-1.4
COC(=O)[C@H](CC(C)C)NC(=O)N1CCN(c2cccc(C(F)(F)F)c2)CC1	1.6	19.7	2.1	0.8	-60.8	-0.2
COc1cccc(-c2nc(NC(C)C)c3ccccc3n2)c1O	0.7	7.9	-4.5	0.9	28.1	75.3*
Cc1ccc(/C=C/C(=O)c2ccccc2)cc1	.	.	5.5	.	.	3.2
Cc1cc(C)cc(N2CCCn3c2nc2c3c(=O)n(CC(=O)OCc3ccccc3)c(=O)n2C)c1	1	16.4	15.1	0.8	1.6	5.1
Cc1cccc(NC(=O)CC2S/C(=N/c3nccs3)N(C)C2=O)c1 (stereo not given)	0.2	53.7*	0.2	0.5	80.5*	6.2
CCn1c2ccccc2c2cc(N=C3SC(CC(=O)Nc4ccccc4)C(=O)N3C)ccc21 (stereo not given)	0.1	36.6	-4.5	0.6	87.1*	11.5
O=C(COc1ccccc1Cl)N1CCN(c2ncccn2)CC1	0.7	92.4*	-4.0	0.1	28.5	1.5
CNC(=S)N1CCN(c2ccc([N+](=O)[O-])cc2)CC1	0.8	29.2	5.1	0.7	23.5	25.1
CO/N=C/NC(=O)c1ccc([N+](=O)[O-])c(CS(=O)(=O)c2ccc(Cl)cc2)c1	0.8	1.6	10.6	1	15.4	-2.1
SMILES	CYP2C9 act	CYP2C19 inh	PostGolgi yeast	CYP2C19 activ	CYP2C9 inhib	PostGolgi ctrl
Cc1ccc(O)c(-c2cc(-c3ccccc3F)[nH]n2)c1	0.9	10.8	16.6	0.9	12.7	66.6*
COc1ccc(Cc2nc(-c3ccccc3)no2)cc1	0.8	26.7	-2.1	0.7	16.9	-1.1
O=C(c1cccn2c(=O)c3cc(Cl)ccc3nc12)N1CCOCC1	0.8	17.2	9.8	0.8	22.6	20.5
CCOc1ccc(OCCOCCn2ccnc2)cc1	0.6	98.1*	13.5	0	42.2	-1.2
Cc1cc(C(=O)N2CCN(C/C=C/c3ccccc3)CC2)cs1	0.4	59.3*	-2.5	0.4	61.0*	-9.3
COc1ccccc1N1CCN(C(c2ccccc2Cl)c2nnnn2C(C)(C)C)CC1 (stereo not given)	0.9	12.1	16.2	0.9	12.9	37.6*
O=c1c2c3c(sc2nc2n1CCCC2)CCCCC3	0.4	23.8	1.0	0.8	62.2*	20.8
C/C(CC(=O)NCc1ccco1)=N\NC(=O)Cc1cccc2ccccc12	1	7.8	1.6	0.9	-0.6	6.4
COc1ccc(Cn2nnnc2C(C(C)C)N2CCc3ccccc32)cc1 (stereo not given)	0.3	71.3*	-1.0	0.3	68.3*	27.7
COc1ccc(N=C2SC(CC(=O)Nc3ccccc3)C(=O)N2CC2CCCO2)cc1 (stereo not given)	0.3	46.9	2.4	0.5	73.4*	12.0
CCCNC(=O)C(=O)c1cccn1-c1ccsc1C(=O)OC	0.9	26.9	11.8	0.7	7.6	4.8
COc1ccc(N2C(=O)CSC2c2ccncc2)cc1 (stereo not given)	0.4	41.4	-4.3	0.6	58.0*	-13.0
CNS(=O)(=O)c1cccc2cccnc12	1.4	2.2	-0.5	1	-42.4	-2.8
COc1ccc(N(C(=O)c2ccco2)S(=O)(=O)c2cc(OC)ccc2OC)cc1	0.3	24.6	-2.0	0.8	72.5*	25.7
Cc1cccn2cc(-c3ccccc3)nc12	1	8.6	-2.0	0.9	-0.4	5.2
Cc1cccc(Cn2c(Sc3nc(C)cs3)nc3c2c(=O)[nH]c(=O)n3C)c1	1	7.6	-2.7	0.9	1.4	14.2
CCCn1nc(NC(=O)C2CCCO2)c2cc3cc(C)ccc3nc21 (stereo not given)	0.7	2.5	2.7	1	27.9	7.7
CC(C)Cc1nnc(NS(=O)(=O)c2ccc(Cl)cc2)s1	0.3	9.0	-1.2	0.9	70.5*	11.4
COCCCNC(=O)c1ccc(CS(=O)(=O)c2ccc(Br)cc2)o1	0.6	17.8	16.1	0.8	41.2	13.8
CCN=C(Nc1cccc(F)c1)SC1CC(=O)N(c2ccc(OC)cc2)C1=O (stereo not given)	0.4	31.4	-3.6	0.7	58.6*	9.9
COc1cccc(/C=N/Nc2nc(N3CCCC3)nc(N3CCCC3)n2)c1O	0.7	42.0	0.4	0.6	31.8	26.3
Cc1ccc(Sc2ncccc2COC(=O)Nc2c(C)cccc2C)cc1	0.7	20.5	0.9	0.8	27.0	11.6
Cn1nc(C(=O)Nc2c(-c3ccccc3)nc3sccn23)c2ccccc2c1=O	1.1	-10.9	-23.5	1.1	-10.8	-1.4
Cc1ccc(C)c(/C(O)=C2\C(=O)C(=O)N(CCCn3ccnc3)C2c2ccncc2)c1 (stereo not given)	0.5	22.4	-2.9	0.8	53.1*	2.4

Source: PubChem
